Only some compounds are listed: those with a hit (about 6.5% of all), similar ones and a draw of the others.
Lassa entry inh = inhibitors of Lassa virus binding or cell entry; Lassa virus pseudotype entry inhibition, cell reporter; Potency, µM (top dose mostly 37.9 µM), for the others: at the top dose activity change, negative = inhibition, most hits filed as inhibitors; 300,000 compounds, 1.2% hits; calls by dose curve; tested in HEK293 cells; note: potency is the fitted concentration of half-maximal effect; nearly all actives have a fitted effect of over 50% in size
Marburg entry inh = inhibitors of Marburg virus binding or cell entry | AID 540276 | 300,000 compounds, 1.8% hits | Marburg virus pseudotyped entry inhibition, cell reporter | Potency, µM (series often up to 37.8 µM), without a hit: at the top dose activity change, negative = inhibition, most hits filed as inhibitors; calls by dose curve; tested in HEK293 cells; note: potency is the fitted concentration of half-maximal effect
FMDV antiviral = antivirals against foot and mouth disease virus. FMDV antiviral cell-based qHTS. Potency, µM (doses to about 57.9 µM), inactives show at the top dose activity change, negative = inhibition, usual class: inhibitors. 410,000 compounds, 1.2% hits. AID 1159524; calls by dose curve; tested in HEK293T cells; note: read-out not given here; potency is the fitted concentration of half-maximal effect; nearly all actives have a fitted effect of over 45% in size
Vaccinia Venus = vaccinia inhibition (Venus reporter). Vaccinia virus Venus reporter expression, fluorescence. AID 720580. Potency, µM (top dose mostly 36.5 µM), inactives show at the highest dose activity change, negative = inhibition, hits mostly inhibitors. 330,000 compounds, 0.46% hits; calls by dose curve; tested in A549 cells; note: potency is the fitted concentration of half-maximal effect; nearly all actives have a fitted effect of over 30% in size
HCMV antiviral = inhibitors of human cytomegalovirus; HFF cells, HCMV-luciferase reporter, 72 h; stronger effect = lower value; 410,000 compounds, 4.5% hits; activity change, negative = inhibition, % at 57.5 µM; AID 1259415; in the data active = activity change below about -60%; inconclusive = no clear call, values can overlap the other calls; inactive = above about -39%
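Luciferase read-out from HCMV-luciferase-infected HFFs (MOI 1 PFU/cell) 72 h post infection at 37C; compounds added after 16 h cell attachment; activity normalized between buffer-only basal and Salinomycin (10uM) inhibitor controls.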
Vaccinia mCherry = inhibitors of vaccinia virus infection (mCherry reporter signal) | Potency, µM (series often up to 36.5 µM), inactives show at the top dose activity change, negative = inhibition, most hits filed as inhibitors | 310,000 compounds, 0.63% hits | Vaccinia virus mCherry reporter infection, fluorescence; calls by dose curve; tested in A549 cells; note: potency is the fitted concentration of half-maximal effect; nearly all actives have a fitted effect of over 35% in size
An asterisk follows results filed as active; i = inactive; ? = inconclusive; · = no result shown; [ ] = another dose, or the depositor's remark. % is set by controls: 0 for no effect and ±100 for the full control effect.

SMILES	Lassa entry inh	Marburg entry inh	FMDV antiviral	Vaccinia Venus	HCMV antiviral	Vaccinia mCherry
NC(=S)NN=C1CCCCCCCCCC1	-16%	-2%	?	?	-39	?
CCS(=O)(=O)c1ccc(C(=O)Nc2cccc(Cl)c2)c(Cl)c1Cl	?	?	28µM*	?	?	·
CN1N=C(C(F)(F)F)CC1=O	7%	12%[46.1 µM]	-3%	-2%	-8	0%
CCn1c(CSc2nnc(-c3ccc4c(c3)OCO4)o2)nc2cc(S(=O)(=O)N(C)C)ccc21	-8%	-21%	?	·	-82*	·
CCCC(=O)NC(c1ccc(C)cc1)c1ccc2cccnc2c1O (stereo not given)	?	2.8µM*	-16%	?	·	?
COc1ccccc1Nc1nc(N)nc(CCl)n1	?	-5%[46.1 µM]	-4%	-2%[7.34 µM]	?	-6%[7.34 µM]
Cc1ccc(C(=O)Nc2ccc(Br)c(C(F)(F)F)c2)cc1	?	16µM*	-15%	·	25	·
Cc1ccc(-n2nc3ccc(N)cc3n2)c(C)c1	·	·	-18%	·	7	·
O=C(NC(=S)/C(=C1\CCCCCN1)[N+](=O)[O-])c1ccccc1	?	?	13µM*	-6%	·	-16%
O=C1OC(c2ccccc2)(c2ccc3cc(O)ccc3c2)c2ccccc21 (stereo not given)	-28%[46.1 µM]	5.6µM*	8%	?	-33	7.9µM*
CCCC[C@H]1CN2[C@@H](CC[C@@H](C)[C@@H]2c2ccc(Br)cc2)C(=O)O1	·	2%[14.2 µM]	·	·	·	·
CCc1ccc(OC(C)C(=O)Nc2c(C(=O)c3ccccc3)oc3ccccc23)cc1 (stereo not given)	-6%[46.1 µM]	?	-21%	1%	-8	-6%
OCC1(Cc2ccccc2C(F)(F)F)CCN(Cc2ccc3c(c2)CCO3)CC1	-5%[46.1 µM]	?	1%	-13%	-76*	-9%
COc1ccc(C(=O)NC(c2ccc(Cl)cc2)c2cc(Cl)c3cccnc3c2O)cc1 (stereo not given)	-21%[46.1 µM]	·	-10%	?	0	10µM*
CCCN1C2=NS(=O)(=O)CCN2c2ccccc21	20%	?	-9%	-7%	-101*	·
COc1c2ccoc2nc2c(OC)c(O[C@@H]3O[C@H](C)[C@@H](O)[C@@H](O)[C@H]3O)ccc12	·	·	-14%	·	·	·
CCN(CC)c1ccc(/C=C/c2cc(Cl)nc3ccccc23)cc1	·	·	·	3%	·	-7%
CN(C)c1ccc(/C=C/c2sc3ccccc3[n+]2CCCCI)cc1	·	·	·	i	·	298%
COc1ccccc1N(CC(=O)N/N=C(\C)c1ccc(F)cc1)S(=O)(=O)c1ccccc1	11%	0%	-9%	-12%	-101*	-4%
CC(C)(C)OC(=O)[C@H](Cc1ccccc1)NC(=O)c1nc[nH]c1C(=O)N[C@@H](CCCCN)C(=O)OC(C)(C)C	·	·	-10%	-5%	-68*	i
Cc1cc2c(N=O)c(NO)ccc2[nH]1	?	1.4µM*	-2%	?	·	?
O=c1[nH]cnc2c1[nH]c(=S)n2C1O[C@@H](CO)[C@H](O)[C@@H]1O (stereo not given in full)	·	·	·	-6%	·	34%
CC(C)Oc1ccc2c(=O)c3cc(C(=O)O)ccc3oc2c1	·	·	30%	·	·	·
CC1(Cc2ccccc2OC(F)(F)F)C(=O)Nc2ccc(-c3ccsc3)cc21 (stereo not given)	·	·	0%	-13%	-75*	i
CC(C)CC(N)c1csc(NC(=O)Nc2ccccc2Cc2ccccc2)n1 (stereo not given)	·	·	-19%	?	-35	?
SMILES	Lassa entry inh	Marburg entry inh	FMDV antiviral	Vaccinia Venus	HCMV antiviral	Vaccinia mCherry
COc1ccc(CCN(Cc2cc3ccc(C)cc3n3nnnc23)C(C)=O)cc1OC	-19%	3%[46.1 µM]	-18%	-14%	-100*	0%
CC1(C)CC(NCCN2CCN(C3=CC(=C(C#N)C#N)CC(C)(C)C3)CC2)=CC(=C(C#N)C#N)C1	·	·	-23%	·	-63*	·
Cc1ccc(NC(=S)N(CCCN2CCCC2)Cc2cccn2Cc2ccc(Cl)cc2)cc1C	?	?	?	-13%	-25	?
CS(=O)(=O)c1ccc(C(=O)OCC(=O)Nc2ccc(OC(F)(F)F)cc2)cc1[N+](=O)[O-]	·	·	·	-13%	·	-13%
COc1ccccc1N1CCN(C2=Nc3cccc4cccc2c34)CC1	?	6.3µM*	-32%	-7%	-6	-9%
Cc1csc(NC(=O)c2cn3ccccc3n2)n1	4µM*	?	14µM*	-6%	0	0%
CC(C)c1ccc(C(C)NC(=S)NC2CCCCC2)cc1 (stereo not given)	·	·	?	·	-89*	·
CCC(C)N(Cc1ccc(OC)cc1OC)S(=O)(=O)c1cc(Br)ccc1Br (stereo not given)	·	·	·	·	-25	·
CC1CCN(c2ccc(-c3cccc(NS(=O)(=O)c4ccc(F)cc4F)c3)nn2)CC1	9%[46.1 µM]	·	-7%	-15%	-100*	-17%
O=C(O)c1ccc(-c2ccccc2C(F)(F)F)o1	1%	25%	0%	-7%	-1	-10%
Cc1ccc2nc(N(CCCN(C)C)C(=O)c3ccc4c(c3)CCCC4)sc2c1	?	?	?	?	-77*	?
CC1CCCCC1NC(=O)NC(=O)CCl (stereo not given)	?	?	?	-10%	6	-14%
COc1ccc(Nc2nc(Nc3ccc(OC)cc3OC)nc(N3CCOCC3)n2)c(OC)c1	-18%[46.1 µM]	1µM*	0%	-15%[7.34 µM]	-24	-9%[7.34 µM]
COc1ccc(F)c(CN2CCCC(CO)(Cc3cccc(Cl)c3)C2)c1 (stereo not given)	·	·	-8%	·	43	·
Cc1ccc(/C=C2\SC(=S)N(CCCC(=O)Nc3cccnc3)C2=O)cc1	?	?	?	-3%	·	-17%
NC(=O)N/N=C/c1cn(-c2ccccc2)nc1-c1cccs1	9%	0%[46.1 µM]	33%	-13%	9	-11%
COC(=O)c1c(-c2ccc(Cl)cc2)noc1N1CCN(c2cccc(C)c2C)CC1	14%[46.1 µM]	·	?	-9%	11	-11%
COc1cccc(CNCCC2=C3C=CC=CC3N=C2)c1 (stereo not given)	·	11µM*	·	·	·	·

Screening results as filed in PubChem BioAssay.
